Screening data deposited in PubChem BioAssay by Sanford-Burnham Center for Chemical Genomics.
CD11b adhes inh: inhibitors of human CD11b/CD18 binding to fibrinogen; P05107+P11215; K562 CD11b/CD18 adhesion to fibrinogen, ATPlite luminescence; Mn2+ added to activate the integrin; inhibition, % at 10 µM; 93,000 tested, 0.54% active; AID 1497;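 active = primary inhibition of 50% or more at 10 µM, then 40% or more on retest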
CYP2C19 activ: increases human CYP2C19 enzyme activity; P33261; recombinant CYP2C19, luciferin-H EGE luminescence; hits give high values; 0 = fully inhibited enzyme, 1 = untreated enzyme; activation factor at 5 µM; 96,000 tested, under 10 active; AID 1025;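 active = activation factor of at least 2 at 5 µM in the primary screen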
CYP2C9 act: activators of human CYP2C9; AID 1024; 96,000 tested, 1.4% active; P11712; recombinant CYP2C9, luciferin-H conversion, luminescence; hits give high values; factor 1 = untreated enzyme, 0 = blocked; activation factor at 5 µM;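 active = activation factor of 2 or more for CYP2C9 at a 5 µM dose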
Target sequence (P11712 whole entry, looked up): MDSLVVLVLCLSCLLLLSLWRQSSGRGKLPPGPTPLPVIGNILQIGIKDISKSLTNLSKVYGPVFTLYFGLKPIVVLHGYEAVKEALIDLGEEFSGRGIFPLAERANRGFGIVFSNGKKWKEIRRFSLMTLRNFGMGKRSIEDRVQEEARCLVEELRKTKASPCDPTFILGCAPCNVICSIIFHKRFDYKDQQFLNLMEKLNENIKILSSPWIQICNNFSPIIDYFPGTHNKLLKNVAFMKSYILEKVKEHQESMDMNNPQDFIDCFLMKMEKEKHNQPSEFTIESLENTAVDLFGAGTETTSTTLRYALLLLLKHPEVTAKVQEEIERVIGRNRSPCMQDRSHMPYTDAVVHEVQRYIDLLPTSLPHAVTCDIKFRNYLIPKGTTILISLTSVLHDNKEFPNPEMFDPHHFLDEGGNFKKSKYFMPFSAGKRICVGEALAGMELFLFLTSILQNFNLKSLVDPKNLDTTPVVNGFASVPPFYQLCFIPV
CYP2C19 inhib: human CYP2C19 inhibition; P33261; CYP2C19 Supersomes, luciferin-H EGE luminescence, 30 min; inhibition, % at 5 µM; 96,000 tested, 21% active; AID 778;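 active = CYP2C19 inhibition above a set limit at 5 µM in the primary screen, cut at about 50% in these data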
CYP2C9 inhib: blocks human cytochrome P450 2C9. CYP2C9 Supersomes, luciferin-H conversion, luminescence. inhibition, % at 5 µM. 96,000 tested, 20% active. AID 777;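 active = blocking of liver enzyme CYP2C9 beyond about 50% at 5 µM, limit read from the data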
Mac1 fbg enh: increases human CD11b/CD18 adhesion to fibrinogen; K562 CD11b/CD18 adhesion to fibrinogen, ATPlite luminescence; activation, % at 10 µM; 93,000 tested, 0.07% active; AID 1499;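 active = 10 µM primary screen giving 50% or more activity, confirmed by 40% or more on retest at that dose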
Each line names hits and unclear results; the compound was inactive in the other large screens. Compounds with a hit are over-represented: about 28% of the library has one in this group of screens.

COc1cccc(-c2nnc(SCc3nc4ccccc4s3)n2C)c1	CYP2C19 inhib 81
CS(=O)(=O)N1CCCC(C(=O)NCc2cccs2)C1 (centres undefined)	none
O=C(Nc1ccncc1)c1cn(-c2ccccc2)nc1-c1cccs1	CYP2C19 inhib 93.6, CYP2C9 inhib 92.8
CC(Sc1ccc(Cl)cc1)C(=O)Nc1ccc(S(=O)(=O)N2CCOCC2)cc1 (centres undefined)	CYP2C9 inhib 62.1 (no result: CD11b adhes inh, Mac1 fbg enh)
CCOC(=O)c1c(C)[nH]c(C(=O)COC(=O)CCC(=O)c2ccc3c(c2)OCCO3)c1C	none
Cn1ccnc1Sc1nc2ccccc2nc1NS(=O)(=O)c1ccccc1	CYP2C9 inhib 98.4
O=C(Nc1ccc2c(c1)oc1ccccc12)c1cccnc1	none
O=C(CSc1nnnn1-c1ccccc1)N1CCc2ccccc2C1	CYP2C19 inhib 65
Cc1ccc2oc(=O)n(Cc3ccccc3OC(C)C)c2c1	CYP2C19 inhib 85.5, CYP2C9 inhib 85.4
Cc1nn(-c2nnc(C)c(=O)[nH]2)c(C)c1SCC(=O)Nc1ccc(C(C)C)cc1	none
COc1ccc(C)cc1N(C(=O)CNC(=O)c1ccco1)C(C(=O)NC1CCCC1)c1cccnc1 (centres undefined)	none
CN(CC(=O)N1CCN(C2CCCCC2)CC1)S(=O)(=O)c1cccc2nsnc12	none
COc1ccccc1N1C(=O)C2ON(c3ccccc3)C(c3ccc(N(C)C)cc3)C2C1=O (centres undefined)	none (no result: CYP2C19 activ, CYP2C9 act, CYP2C19 inhib, CYP2C9 inhib)
COc1cccc(S(=O)(=O)Nc2ccc(C(=O)NCc3ccco3)cc2)c1	CYP2C19 inhib 61.3, CYP2C9 inhib 98.5
N#Cc1ccc(CSc2nnc(-c3ccncc3)n2CCc2ccccc2)cc1	CYP2C19 inhib 61.1, CYP2C9 inhib 54.1
Clc1ccc(OCc2nn3c(C4CCCCC4)nnc3s2)c(Cl)c1	none
Nc1scc2c(C(=O)N/N=C/c3ccc(Cl)cc3)nn(-c3ccccc3)c(=O)c12	CYP2C9 inhib 54.0
CC(=O)Nc1ccc(-c2nc3c(C)cccc3[nH]2)cc1	none
N#Cc1c(-c2ccccc2)c(-c2ccccc2)n(Cc2ccco2)c1NC(=O)c1cccs1	CYP2C9 inhib 64
CCOC(=O)c1nnc(-c2ccccc2)nc1Sc1ccccc1Cl	CYP2C9 inhib 53.5
Cc1ccc(C(=O)NCC(=O)N2CCN(c3ncccn3)CC2)s1	CYP2C9 inhib 71.5
COc1ccccc1N1CCN(C(CNS(=O)(=O)c2ccccc2)c2cccnc2)CC1 (centres undefined)	CYP2C19 inhib 86.1, CYP2C9 inhib 62.0
COc1ccc(Cl)cc1NC(=O)Nc1ccc(Br)cn1	none
CSc1nc(Oc2ccc(=O)n(C)n2)nc(N(C)C)n1	none (no result: CD11b adhes inh, Mac1 fbg enh)
CCN(CCCNC(=O)COc1cc(=O)n(CC)c2ccccc12)Cc1ccccc1	none (no result: CD11b adhes inh, Mac1 fbg enh)
COc1ccc(C(=O)NC2CCN(C(=O)NC3CCCCC3)CC2)cc1	none
Cn1c(NCC(O)c2ccccc2)nc2c1c(=O)n(Cc1ccc(Cl)cc1)c(=O)n2C (centres undefined)	CYP2C9 inhib 53 (no result: CD11b adhes inh, Mac1 fbg enh)
CCOc1ccc(C)cc1S(=O)(=O)n1ccnc1	CYP2C9 inhib 61
CC1CCCC(N2C(=O)NC(NC(=O)c3ccco3)(C(F)(F)F)C2=O)C1C (centres undefined)	CYP2C19 inhib 63
Cc1cc(C)n(-c2ccc(C(=O)Nc3ccc4c(c3)OCCO4)cc2)n1	CYP2C19 inhib 50
CC1CCCC(n2c(=S)[nH]c3ccccc3c2=O)C1C (centres undefined)	CYP2C19 inhib 53.8 (no result: CD11b adhes inh, Mac1 fbg enh)
CCCCN(NC(C)=O)c1nc(Cl)nc(NC(C)C)n1	none
CCOC(=O)Cc1cc(=O)n2[nH]c(C)c(-c3ccc(OC)cc3)c2n1	none
O=S(=O)(c1cccs1)N1CCCc2cccc(O)c21	CYP2C9 act 2.9, CYP2C19 inhib 66
Cc1cccc(NC(c2ccc(O)cc2)c2ccc3ccc(C)nc3c2O)n1 (centres undefined)	CYP2C9 act 2
O=C(Nc1cccnc1)C(Cc1ccccc1)n1cccc1 (centres undefined)	none
CCOc1ccc(NC(=O)Cn2nnc(C(=O)NCc3ccccc3OC)c2N)cc1	CYP2C9 act 2.1 (no result: CD11b adhes inh, Mac1 fbg enh)
CCc1ccc(-c2cn(-c3nc(C)cc(C)n3)c(=N)o2)cc1	CYP2C19 inhib 59
Nc1nc2n(n1)C(c1ccccc1)CC(c1ccc(F)cc1)N2 (centres undefined)	CYP2C19 inhib 97.8, CYP2C9 inhib 93.3
Cn1c(=O)c2c(ncn2Cc2ccc(Cl)c(Cl)c2)n(C)c1=O	CYP2C19 inhib 92, CYP2C9 inhib 61
Cc1cc(-c2ccccc2)nc(=O)[nH]1	none
COc1ccc(OC)c(NS(=O)(=O)c2ccc(NC(C)=O)cc2)c1	CYP2C19 inhib 100
O=C(COC(=O)c1ccccc1Nc1ccccc1)NCc1ccco1	none
COc1ccccc1NC(=O)c1nnn(Cc2ccccc2)c1NC(=O)C(F)(F)F	CYP2C9 inhib 71
COc1ccc(-n2nnnc2SCc2nc3ccccc3s2)cc1	CYP2C19 inhib 95, CYP2C9 inhib 79
Cc1cccnc1Nc1nc(-c2ccc(O)c(O)c2)cs1	CYP2C19 inhib 66, CYP2C9 inhib 76
Cc1cc(NC(=O)CCC(=O)N(CC(=O)NC2CCCC2)Cc2ccco2)no1	none
CC(C)(C)OC(=O)NC(CCCCNC=O)C(=O)O (centres undefined)	none
COc1ccc(CCNC(=O)Cn2c(-c3nonc3N)nc3ccccc32)cc1OC	CYP2C19 inhib 89.1
CCOC(=O)C1CCN(C(=S)Nc2cccc(C)c2)CC1	CYP2C19 inhib 96
COc1ccc(CNC(=O)c2csnn2)cc1	CYP2C19 inhib 52
COc1cc2c(cc1OC)CN(C(=O)CCCN1C(=O)c3ccccc3C1=O)CC2	none
O=C1CC(N2CCN(c3nc4ccccc4s3)CC2)C(=O)N1Cc1cccs1 (centres undefined)	CYP2C9 inhib 69
O=C(CN(Cc1cccs1)C(=O)CNS(=O)(=O)c1ccccc1)NCc1ccco1	CYP2C19 inhib 52
CC(NC(=O)c1cccnc1)C(c1cccs1)N1CCN(C)CC1 (centres undefined)	none
COc1ccc(OC2C(=O)N(c3ccc(C)c(C)c3)C2c2ccc(OC)c(OC)c2)cc1 (centres undefined)	none (no result: CYP2C19 activ, CYP2C9 act, CYP2C19 inhib, CYP2C9 inhib)
NC(=O)C1CCN(C(=O)OCc2ccccc2)CC1	none (no result: CD11b adhes inh, Mac1 fbg enh)
CCN(C(=O)COC(=O)C(Cc1ccccc1)N1C(=O)c2ccccc2C1=O)C1CCS(=O)(=O)C1 (centres undefined)	none
CCOc1ccc(-c2nc(-c3cccnc3)no2)cc1OCC	CYP2C19 inhib 62
O=C1c2ccccc2C(=O)N1CC1=CCS(=O)(=O)C1	none
O=C1/C(=N/n2cnnc2)c2ccccc2N1Cc1ccccc1	CYP2C19 inhib 62.7 (no result: CD11b adhes inh, Mac1 fbg enh)
